{"source": "PubChem BioAssay (EPA / NIEHS)", "note": "A structure can be active in one record and inactive in another. The source made the active and inactive calls. How the source made its calls: active means hit-call score of the fitted dose curve at least 0.9, where 1 is the maximum; inactive means score below 0.9."}
{"assay": "APR_HepG2_CellCycleArrest_24hr: Apredica 24-hour HepG2 Assay for Cell Cycle Arrest (AID 2282905);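 further: cell cycle arrest scored as ratio of 2N to 4N nuclear DNA content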", "details": "imaging, actives raise or lower the signal", "in_short": "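After 24 h exposure at 0.39–200 uM in 0.5% DMSO, fixed cells received Hoechst 33342 staining. Imaging quantified per-nucleus DNA content; gain or loss fitted against DMSO controls.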"}
{"molecule": "CC[C@H](C)[C@H]1O[C@]2(C=C[C@@H]1C)C[C@@H]1C[C@@H](C/C=C(\\C)[C@@H](O[C@H]3C[C@H](OC)[C@@H](O[C@H]4C[C@H](OC)[C@@H](O)[C@H](C)O4)[C@H](C)O3)[C@@H](C)/C=C/C=C3\\CO[C@@H]4[C@H](O)C(C)=C[C@@H](C(=O)O1)[C@]34O)O2", "note": "(tested in a mixture with another compound)", "AC50": "12.7 µM (active)"}
{"molecule": "CNC(=O)Oc1cccc(N=CN(C)C)c1", "outcome": "inactive"}
{"molecule": "Clc1ccccc1-c1nnc(-c2ccccc2Cl)nn1", "AC50": "67.6 µM (active)"}
{"molecule": "Cc1cc(C)nc(NC(=O)NS(=O)(=O)c2ccccc2C(=O)OC2COC2)n1", "outcome": "inactive"}
{"molecule": "O=C(O)COc1ccc(Cl)cc1Cl", "outcome": "inactive"}
{"molecule": "COC(=O)c1ccccc1S(=O)(=O)NC(=O)N(C)c1nc(C)nc(OC)n1", "outcome": "inactive"}
{"molecule": "Oc1ccc(Cl)cc1Cc1ccccc1", "AC50": "102 µM (active) [middle of 4 runs]", "outcome": "inactive"}
{"assay": "APR_HepG2_StressKinase_1hr: Apredica 1-hour HepG2 Assay for Stress Kinase (AID 2282906)", "details": "HepG2 stress kinase (phospho-c-Jun) imaging, actives raise or lower the signal", "in_short": "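High-content imaging of phospho-c-Jun immunostaining (with Hoechst nuclear identification) after a 1 h exposure of HepG2 cells to 10 concentrations from 0.39 to 200 uM, final DMSO 0.5%. Fitted bidirectionally against DMSO.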"}
{"molecule": "OCCOc1ccccc1", "outcome": "inactive"}
{"molecule": "CC1(c2ccc(Oc3ccccc3)cc2)OC(=O)N(Nc2ccccc2)C1=O", "note": "(configuration not stated)", "outcome": "inactive"}
{"molecule": "CC(C)(C)C(O)C(Oc1ccc(Cl)cc1)n1cncn1", "note": "(configuration not stated)", "outcome": "inactive"}
{"molecule": "O=S1OCC2C(CO1)C1(Cl)C(Cl)=C(Cl)C2(Cl)C1(Cl)Cl", "note": "(configuration not stated)", "AC50": "94.4 µM (active)"}
{"molecule": "CC(C)OC(=O)Nc1cccc(Cl)c1", "outcome": "inactive"}
{"molecule": "COP(=S)(OC)Oc1ccc([N+](=O)[O-])cc1", "outcome": "inactive"}
{"molecule": "O=C(O)C(F)(F)C(F)(F)C(F)(F)C(F)(F)C(F)(F)C(F)(F)C(F)(F)F", "outcome": "inactive"}
{"molecule": "Cc1[nH]c(=O)n(C(C)(C)C)c(=O)c1Cl", "outcome": "inactive"}
{"molecule": "O=[N+]([O-])c1c(Cl)c(Cl)c(Cl)c(Cl)c1Cl", "outcome": "inactive"}
{"molecule": "CCCN(CCOc1c(Cl)cc(Cl)cc1Cl)C(=O)n1ccnc1", "outcome": "inactive"}
{"molecule": "O=S(=O)(O)C(F)(F)C(F)(F)C(F)(F)C(F)(F)C(F)(F)C(F)(F)C(F)(F)C(F)(F)F", "outcome": "inactive"}
{"molecule": "Oc1cc(Cl)ccc1Oc1ccc(Cl)cc1Cl", "outcome": "inactive"}
{"molecule": "CCC(C)(NC(=O)c1cc(Cl)c(C)c(Cl)c1)C(=O)CCl", "note": "(configuration not stated)", "AC50": "37 µM (active)"}
{"molecule": "CNC(=O)Oc1ccccc1OC(C)C", "outcome": "inactive"}
{"molecule": "CNC(=O)CSP(=S)(OC)OC", "outcome": "inactive"}
{"molecule": "O=C1c2ccccc2C(=O)N1SC(Cl)(Cl)Cl", "outcome": "inactive"}
{"molecule": "ClC1C(Cl)C(Cl)C(Cl)C(Cl)C1Cl", "note": "(configuration not stated)", "outcome": "inactive"}
{"molecule": "[2H]C1([2H])[n+]2ccccc2-c2cccc[n+]2C1([2H])[2H]", "outcome": "inactive"}
{"molecule": "COC(=O)c1ccccc1CS(=O)(=O)NC(=O)Nc1nc(OC)cc(OC)n1", "outcome": "inactive"}
{"molecule": "CC[C@H](C)[C@H]1O[C@]2(C=C[C@@H]1C)C[C@@H]1C[C@@H](C/C=C(\\C)[C@@H](O[C@H]3C[C@H](OC)[C@@H](O[C@H]4C[C@H](OC)[C@@H](O)[C@H](C)O4)[C@H](C)O3)[C@@H](C)/C=C/C=C3\\CO[C@@H]4[C@H](O)C(C)=C[C@@H](C(=O)O1)[C@]34O)O2", "note": "(tested in a mixture with another compound)", "AC50": "22.3 µM (active)"}
{"molecule": "CNC(=O)Oc1cccc(N=CN(C)C)c1", "outcome": "inactive"}
{"molecule": "Clc1ccccc1-c1nnc(-c2ccccc2Cl)nn1", "outcome": "inactive"}
{"molecule": "Cc1cc(C)nc(NC(=O)NS(=O)(=O)c2ccccc2C(=O)OC2COC2)n1", "outcome": "inactive"}
{"molecule": "O=C(O)COc1ccc(Cl)cc1Cl", "outcome": "inactive"}
{"molecule": "COC(=O)c1ccccc1S(=O)(=O)NC(=O)N(C)c1nc(C)nc(OC)n1", "outcome": "inactive"}
{"molecule": "Oc1ccc(Cl)cc1Cc1ccccc1", "AC50": "77.4 µM (active)"}
{"assay": "APR_HepG2_NuclearSize_24hr: Apredica 24-hour HepG2 Assay for Nuclear Size (AID 2282907)", "details": "high-content imaging, actives raise or lower the signal", "in_short": "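Nuclear size from Hoechst 33342-stained, formaldehyde-fixed HepG2 nuclei imaged by high-content microscopy, after 24 h dosing at ten concentrations from 0.39 to 200 uM in 0.5% DMSO; gain or loss relative to DMSO baseline.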"}
{"molecule": "OCCOc1ccccc1", "outcome": "inactive"}
{"molecule": "CC1(c2ccc(Oc3ccccc3)cc2)OC(=O)N(Nc2ccccc2)C1=O", "note": "(configuration not stated)", "outcome": "inactive"}
{"molecule": "CC(C)(C)C(O)C(Oc1ccc(Cl)cc1)n1cncn1", "note": "(configuration not stated)", "outcome": "inactive"}
{"molecule": "O=S1OCC2C(CO1)C1(Cl)C(Cl)=C(Cl)C2(Cl)C1(Cl)Cl", "note": "(configuration not stated)", "outcome": "inactive"}
{"molecule": "CC(C)OC(=O)Nc1cccc(Cl)c1", "outcome": "inactive"}
{"molecule": "COP(=S)(OC)Oc1ccc([N+](=O)[O-])cc1", "outcome": "inactive"}
{"molecule": "O=C(O)C(F)(F)C(F)(F)C(F)(F)C(F)(F)C(F)(F)C(F)(F)C(F)(F)F", "outcome": "inactive"}
{"molecule": "Cc1[nH]c(=O)n(C(C)(C)C)c(=O)c1Cl", "outcome": "inactive"}
{"molecule": "O=[N+]([O-])c1c(Cl)c(Cl)c(Cl)c(Cl)c1Cl", "outcome": "inactive"}
{"molecule": "CCCN(CCOc1c(Cl)cc(Cl)cc1Cl)C(=O)n1ccnc1", "outcome": "inactive"}
{"molecule": "O=S(=O)(O)C(F)(F)C(F)(F)C(F)(F)C(F)(F)C(F)(F)C(F)(F)C(F)(F)C(F)(F)F", "AC50": "63.8 µM (active)", "outcome": "inactive"}
{"molecule": "Oc1cc(Cl)ccc1Oc1ccc(Cl)cc1Cl", "AC50": "63.9 µM (active)", "outcome": "inactive"}
{"molecule": "CCC(C)(NC(=O)c1cc(Cl)c(C)c(Cl)c1)C(=O)CCl", "note": "(configuration not stated)", "outcome": "inactive"}
{"molecule": "CNC(=O)Oc1ccccc1OC(C)C", "outcome": "inactive"}
{"molecule": "CNC(=O)CSP(=S)(OC)OC", "outcome": "inactive"}
{"molecule": "O=C1c2ccccc2C(=O)N1SC(Cl)(Cl)Cl", "outcome": "inactive"}
{"molecule": "ClC1C(Cl)C(Cl)C(Cl)C(Cl)C1Cl", "note": "(configuration not stated)", "outcome": "inactive"}
{"molecule": "[2H]C1([2H])[n+]2ccccc2-c2cccc[n+]2C1([2H])[2H]", "outcome": "inactive"}
{"molecule": "COC(=O)c1ccccc1CS(=O)(=O)NC(=O)Nc1nc(OC)cc(OC)n1", "outcome": "inactive"}
{"molecule": "CC[C@H](C)[C@H]1O[C@]2(C=C[C@@H]1C)C[C@@H]1C[C@@H](C/C=C(\\C)[C@@H](O[C@H]3C[C@H](OC)[C@@H](O[C@H]4C[C@H](OC)[C@@H](O)[C@H](C)O4)[C@H](C)O3)[C@@H](C)/C=C/C=C3\\CO[C@@H]4[C@H](O)C(C)=C[C@@H](C(=O)O1)[C@]34O)O2", "note": "(tested in a mixture with another compound)", "outcome": "inactive"}
{"molecule": "CNC(=O)Oc1cccc(N=CN(C)C)c1", "outcome": "inactive"}
{"molecule": "Clc1ccccc1-c1nnc(-c2ccccc2Cl)nn1", "outcome": "inactive"}
{"molecule": "Cc1cc(C)nc(NC(=O)NS(=O)(=O)c2ccccc2C(=O)OC2COC2)n1", "outcome": "inactive"}
{"molecule": "O=C(O)COc1ccc(Cl)cc1Cl", "outcome": "inactive"}
{"molecule": "COC(=O)c1ccccc1S(=O)(=O)NC(=O)N(C)c1nc(C)nc(OC)n1", "outcome": "inactive"}
{"molecule": "Oc1ccc(Cl)cc1Cc1ccccc1", "outcome": "inactive"}
